Test results from PubChem BioAssay (EPA / NIEHS).
Some compounds were tested as several samples or in several runs, with calls that do not always agree. Active and inactive are the calls of the source. How the source made its calls: active means hit-call score of the fitted dose curve at least 0.9, where 1 is the maximum; inactive means score below 0.9.

molecular target: CCAAT/enhancer-binding protein beta (Homo sapiens) (UniProt P17676); test: ATG_C_EBP_CIS: Attagene CIS-FACTORIAL HepG2 Assay for human CCAAT/Enhancer Binding Protein (C/EBP) beta (AID 2282927); conditions: HepG2 Attagene cis-factorial transcription factor reporter; actives raise or lower the signal
Sequence (P17676 whole entry, looked up): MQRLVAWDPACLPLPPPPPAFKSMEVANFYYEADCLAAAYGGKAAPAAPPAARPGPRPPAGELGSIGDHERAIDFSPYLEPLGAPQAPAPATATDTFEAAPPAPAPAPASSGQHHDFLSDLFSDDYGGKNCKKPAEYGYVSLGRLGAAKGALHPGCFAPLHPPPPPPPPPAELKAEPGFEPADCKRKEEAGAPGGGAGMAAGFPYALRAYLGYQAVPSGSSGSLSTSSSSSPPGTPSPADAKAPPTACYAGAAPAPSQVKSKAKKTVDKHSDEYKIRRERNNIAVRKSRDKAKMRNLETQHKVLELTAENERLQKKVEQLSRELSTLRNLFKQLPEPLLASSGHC
How it was run: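 Following a 24 h incubation with test chemical, transfected HepG2 cells yielded RNA whose reporter transcripts were quantified by RT-PCR and fluorescent capillary electrophoresis, with DMSO serving as baseline for bidirectional fitting.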

outcome, inactive:
O=CC(F)(F)C(F)(F)C(F)(F)C(F)F
O=CC(F)(F)C(F)(F)C(F)(F)F
CCCCCCCCCCCCCCC
NC(C(F)(F)F)C(F)(F)F
Cc1cc(=O)oc2cc(O)ccc12
O=C(c1ccccc1)c1ccccc1
OCC(CO)(CBr)CBr
O=C(NO)c1ccccc1
O=C(CCCN1CCC(O)(c2ccc(Cl)cc2)CC1)c1ccc(F)cc1
CCOC=C(C(=O)OCC)C(=O)OCC
C=C(c1ccc(C(=O)O)cc1)c1cc2c(cc1C)C(C)(C)CCC2(C)C
CCCCC(CC)C(=O)O (stereo not given)
CCOC=O
CN(Cc1cnc2nc(N)nc(N)c2n1)c1ccc(C(=O)N[C@@H](CCC(=O)O)C(=O)O)cc1
CCN(CC)CC
CCCCCCCCCCCC[N+](C)(C)Cc1ccccc1
NCCN
CC(C)(C)c1ccc(O)c(O)c1
C=CC(F)(F)C(F)(F)C(F)(F)C(F)(F)F
O=C1NS(=O)(=O)c2ccccc21
CCCCCCCCCC=CCC1CC(=O)OC1=O (stereo not given)
O=C1Cc2ccccc2N1c1c(Cl)cccc1Cl
C=CC(=O)OCC(CO)(COCC(COC(=O)C=C)(COC(=O)C=C)COC(=O)C=C)COC(=O)C=C
NC(=NCCCCCCN=C(N)/N=C(\N)Nc1ccc(Cl)cc1)/N=C(\N)Nc1ccc(Cl)cc1
CN(C)c1ccc(C(=C2C=CC(=[N+](C)C)C=C2)c2ccccc2)cc1
CC(C)c1c(C(=O)Nc2ccccc2)c(-c2ccccc2)c(-c2ccc(F)cc2)n1CC[C@@H](O)C[C@@H](O)CC(=O)O
Cc1[nH]nc2c1N=C(c1ccccc1Cl)c1cc([N+](=O)[O-])ccc1N2
CC(=O)Nc1ccc(O)cc1
COCN(COC)c1nc(N(COC)COC)nc(N(COC)COC)n1
CN(C)CCOC(c1ccccc1)c1ccccc1
CCCCC=O
CS(=O)(=O)c1ccc([C@@H](CC2CCCC2)C(=O)Nc2cnccn2)cc1Cl
CCC(=O)C=Cc1ccc(OC)cc1
N=C(N)c1ccc(OCCCCCOc2ccc(C(=N)N)cc2)cc1

AC50, active:
CCCCc1oc2ccccc2c1C(=O)c1cc(I)c(OCCN(CC)CC)c(I)c1 95 µM
C=C(c1ccc(C(=O)O)cc1)c1cc2c(cc1C)C(C)(C)CCC2(C)C 0.0309 µM
CCCCCCCCCCCC[N+](C)(C)Cc1ccccc1 18 µM
Cn1sccc1=O 161 µM
NC(=NCCCCCCN=C(N)/N=C(\N)Nc1ccc(Cl)cc1)/N=C(\N)Nc1ccc(Cl)cc1 24.6 µM

tested on: not listed separately; test: ATG_CMV_CIS: Attagene CIS-FACTORIAL HepG2 Assay for human CMV (Internal Marker) (AID 2282928); conditions: HepG2 CMV promoter reporter, transcription factor profiling; actives raise or lower the signal;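 further: endpoint acts as a background internal control marker rather than a target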
How it was run: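 Readout: fluorescent reporter cDNA fragments separated by capillary electrophoresis after RT-PCR and HpaI cut. Cells: HepG2 carrying transfected cis-promoter reporter constructs, dosed 24 h. Endpoint serves as background internal-marker control, fit bidirectionally versus DMSO.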

outcome, inactive:
CCCCCCCCCCCCCCC
O=C(c1ccccc1)c1ccccc1
OCC(CO)(CBr)CBr
C=C(c1ccc(C(=O)O)cc1)c1cc2c(cc1C)C(C)(C)CCC2(C)C
CCCCCCCCCCCC[N+](C)(C)Cc1ccccc1
CC(C)(C)c1ccc(O)c(O)c1
CN(C)c1ccc(C(=C2C=CC(=[N+](C)C)C=C2)c2ccccc2)cc1
CN(C)CCOC(c1ccccc1)c1ccccc1

AC50, active:
CCCCc1oc2ccccc2c1C(=O)c1cc(I)c(OCCN(CC)CC)c(I)c1 20 µM
O=C(NO)c1ccccc1 37.2 µM [middle of 4 runs]
O=C(CCCN1CCC(O)(c2ccc(Cl)cc2)CC1)c1ccc(F)cc1 49.7 µM
C=C(c1ccc(C(=O)O)cc1)c1cc2c(cc1C)C(C)(C)CCC2(C)C 4.89 µM
CCCCCCCCCCCC[N+](C)(C)Cc1ccccc1 14.5 µM
CC(C)(C)c1ccc(O)c(O)c1 64.9 µM [middle of 4 runs]
Cc1[nH]nc2c1N=C(c1ccccc1Cl)c1cc([N+](=O)[O-])ccc1N2 1.58 µM
N=C(N)c1ccc(OCCCCCOc2ccc(C(=N)N)cc2)cc1 0.781 µM
